Data on 20 compounds can be found in PubChem BioAssay.

Test [1] concerns XIP peptide (Xip251-270) binding. The test is described as follows: small-molecule binders of XIP peptide, primary screen, biochemical, small-molecule microarray, fluorescence 635/667 nm, 0.1 µg/mL protein (AID 1182). Conditions: fluorescent protein binding, 635 nm, higher = more signal, called active from +8 up or from −8 down.
Another test deals with XIP peptide (Xip251-270). Kind of test: small-molecule binders of XIP peptide, primary screen, biochemical, small-molecule microarray, fluorescence 635/667 nm, 0.5 µg/mL protein (AID 1183). The settings on record: small-molecule microarray binding, fluorescence 635 nm; higher = more signal.
Test [2] can be described thus: Plasmodium falciparum growth inhibition, primary screen, strain 3D7, DAPI fluorescence, 100 nL (AID 1184).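 Also: parasites grown inside human red blood cells in medium with human serum.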 Conditions: P. falciparum 3D7 growth, 3 d, higher = more signal.
The target of test [3] is Homeobox protein Hox-A13 (Mus musculus) (UniProt Q62424). The test is described as follows: inhibitors of HoxA13-DNA binding, primary screen, biochemical, fluorescence polarization, labeled oligonucleotide (AID 1185). The settings on record: 15 min, higher = more signal, called active from +8 up or from −8 down. In general terms: Polarisation of emitted light reports the rotation of a fluorescent probe.
Sequence of Homeobox protein Hox-A13 (Mus musculus) (Q62424 whole entry, looked up): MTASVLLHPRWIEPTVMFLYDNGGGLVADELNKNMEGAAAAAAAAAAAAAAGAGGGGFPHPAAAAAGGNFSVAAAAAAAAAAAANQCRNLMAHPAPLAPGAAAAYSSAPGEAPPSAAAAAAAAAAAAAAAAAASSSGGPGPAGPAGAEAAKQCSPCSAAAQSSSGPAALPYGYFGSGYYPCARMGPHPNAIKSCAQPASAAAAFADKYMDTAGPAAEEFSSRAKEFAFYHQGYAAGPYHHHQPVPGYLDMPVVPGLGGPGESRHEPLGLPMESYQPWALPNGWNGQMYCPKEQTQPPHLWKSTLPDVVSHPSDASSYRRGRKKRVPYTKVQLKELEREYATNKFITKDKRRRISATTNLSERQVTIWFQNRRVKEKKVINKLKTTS

Activity calls are given as the source filed them.

Turning to `CC(=O)OC[C@H]1O[C@H](CC=NO[C@H](C)c2cn([C@@H]3COC[C@H]3O)nn2)C=C[C@@H]1OC(C)=O`, the results for the composite z-score (in test [1]; in the test on XIP peptide (Xip251-270)) were -0.205 (inactive) and 0.644, respectively. Besides, the figures for the z-score in test [2] and in test [3] were -0.0896 and 0.928 (inactive), respectively.

For the compound `CCOC(=O)[C@H](Cc1ccccc1)NC(=O)CCC1CC(OC(=O)NCc2ccc3c(c2)OCO3)CC2(CCCC(COC(=O)NCCOc3ccccc3)O2)O1` (stereo not given in full), the composite z-score in test [1] was -0.125 (inactive); with XIP peptide (Xip251-270) it was 0.565. Besides, the z-score was -1.57 in test [2] and -0.985 (inactive) in test [3].

With `O=C1[C@H]2[C@H]3[C@H](O)[C@H](O)CC(=NOC[C@@H](O)COCc4ccco4)[C@@H]3CC[C@H]2C(=O)N1c1cccc(Oc2ccccc2)c1`, the composite z-score in test [1] is 0.2 (inactive); in the test with XIP peptide (Xip251-270) it was -0.344. Besides, the figures for the z-score in test [2] and in test [3] were 0.48 and -5.57 (inactive), respectively.

For `CCN1C(=O)[C@H]2[C@@H]3C(=CC[C@H]2C1=O)C(=O)[C@H]1O[C@H]1[C@H]3O`, the composite z-score in test [1] was -0.529 (inactive); with XIP peptide (Xip251-270), 0.568. Also, the z-score in test [2] is -1.94; in test [3], -6.04 (inactive).

In the case of `CCCNC(=O)OC[C@H]1O[C@H](CCON=C[C@@H](NS(=O)(=O)c2ccc(C)cc2)[C@H](C)C=CCC(=O)OC)C=C[C@@H]1Oc1ccc(OC)cc1`, the composite z-score in test [1] is -0.349 (inactive); in the test with XIP peptide (Xip251-270), -0.501. In addition, the values for the z-score in test [2] and in test [3] were -0.862 and -4.48 (inactive), respectively.

With `COc1ccc(O[C@H]2C=C[C@@H](C#Cc3ccccc3)O[C@@H]2CO)cc1`, the composite z-score in test [1] is -0.727 (inactive); in the test with XIP peptide (Xip251-270), 0.266. Besides, the z-score in test [2] is 0.284; in test [3], -3.22 (inactive).

For `CCOC(=O)[C@H](CC(C)C)NC(=O)CCC1CC(OC(=O)NCc2ccc3c(c2)OCO3)CC2(CCCC(COC(=O)NCCOC)O2)O1` (stereo not given in full), the composite z-score is 0.685 (inactive) in test [1] and 0.0552 with XIP peptide (Xip251-270). In addition, the values for the z-score in test [2] and in test [3] were -1.99 and -5.34 (inactive), respectively.

With `CCOC(=O)CCN1C(=O)[C@H]2[C@H]3[C@H](O)[C@H](O)CC(=NOCC=C(C)CCC=C(C)C)[C@@H]3CC[C@H]2C1=O`, the composite z-score in test [1] was 0.257 (inactive); in the test with XIP peptide (Xip251-270), 0.613. Besides, the z-score in test [2] was 0.664; in test [3], -1.21 (inactive).

As to `CCOC(=O)[C@H](Cc1ccccc1)NC(=O)CCC1CC(OC(=O)NCCc2ccc(F)cc2)CC2(CCCC(COC(=O)NCc3cccc(C(F)(F)F)c3)O2)O1` (stereo not given in full), the composite z-score is 0.966 (inactive) in test [1] and 0.463 in the test on XIP peptide (Xip251-270). Also, the z-score in test [2] was -1.9; in test [3], -3.11 (inactive).

With `CCOC(=O)[C@H](CC(C)C)NC(=O)CCC1CC(OC(=O)NCc2ccc3c(c2)OCO3)CC2(CCCC(COC(=O)NCCOc3ccccc3)O2)O1` (stereo not given in full), the results for the composite z-score (in test [1]; in the test with XIP peptide (Xip251-270)) were 0.24 (inactive) and 0.368, respectively. In addition, the z-score in test [2] was -1.87; in test [3] it was -6.24 (inactive).

For `O=C1C[C@@H](O)[C@@H](O)[C@@H]2[C@@H]3C(=O)N(C4CCCCC4)C(=O)[C@@H]3CC[C@@H]12`, the composite z-score was -0.08 (inactive) in test [1] and 0.148 in the test with XIP peptide (Xip251-270). The z-score in test [2] was 0.922; in test [3], 0.136 (inactive).

Take `COC(=O)[C@H](C)NC(=O)CCC1CC(OC(=O)NCc2cccc3ccccc23)CC2(CCCC(COC(=O)NCCOc3ccccc3)O2)O1` (stereo not given in full): the composite z-score in test [1] is 2.12 (inactive); in the test with XIP peptide (Xip251-270), 0.345. In addition, the z-score was -0.372 in test [2] and -6.3 (inactive) in test [3].

Take `CC(=O)OC[C@H]1O[C@@H](ON=C(C)C)[C@H](OC(C)=O)[C@@H](OC(C)=O)[C@@H]1OC(C)=O`: the results for the composite z-score (in test [1]; in the test with XIP peptide (Xip251-270)) were -0.0542 (inactive) and -0.245, respectively. Further, the z-score was 0.213 in test [2] and -0.383 (inactive) in test [3].

For the compound `CC(CCN1CCc2nc(-c3ccccc3)c(-c3ccccc3)cc2C1)=NOC(C)CN1CCCc2nc(C)c(C)cc21` (stereo not given), the results for the composite z-score (in test [1]; in the test with XIP peptide (Xip251-270)) were 0.161 (inactive) and 0.558, respectively. The values for the z-score in test [2] and in test [3] were 0.5 and -9.97 (active), respectively.

Take `COc1ccc(COC(=O)NN=C2C[C@@H](O)[C@@H](O)[C@@H]3[C@@H]4C(=O)N(C[C@@H]5CCCO5)C(=O)[C@@H]4CC[C@H]23)cc1`: the composite z-score in test [1] was -0.0696 (inactive); in the test with XIP peptide (Xip251-270) it was -0.239. Besides, the z-score was -0.534 in test [2] and 0.459 (inactive) in test [3].

Turning to `CO[C@@H]1[C@H](O)CO[C@H]1C=Cc1ccccc1`, the composite z-score was -0.553 (inactive) in test [1] and 0.836 with XIP peptide (Xip251-270). For the same compound, the figures for the z-score in test [2] and in test [3] were -0.703 and -3.28 (inactive), respectively.

For the compound `O=C1C[C@@H](O)[C@@H](O)[C@@H]2[C@@H]3C(=O)N(c4ccc(F)cc4F)C(=O)[C@@H]3CC[C@H]12`, the composite z-score in test [1] is 0.139 (inactive); in the test on XIP peptide (Xip251-270) it was -0.0234. Further, the z-score in test [2] was 0.289; in test [3], -0.55 (inactive).

As to `CO[C@H]1COC(=O)CCC[C@H](C)[C@@H](OC)COC(=O)CC=C[C@@H]1C`, the figures for the composite z-score (in test [1]; in the test on XIP peptide (Xip251-270)) were -0.294 (inactive) and 0.003, respectively. The z-score was -0.809 in test [2] and 0.544 (inactive) in test [3].

`CC(C)[C@@H](OCc1ccccc1)[C@H](C)C=NOC[C@@H](O)[C@H]1O[C@@H]2OC(C)(C)O[C@@H]2[C@H]1O`: the composite z-score in test [1] is -0.12 (inactive); with XIP peptide (Xip251-270), 0.258. Also, the results for the z-score in test [2] and in test [3] were -0.489 and -1.24 (inactive), respectively.

As to `C[C@@H](c1ccccc1)N1C(=O)[C@H]2[C@H]3[C@H](O)[C@H](O)CC(=NOCc4ccccc4)[C@@H]3CC[C@H]2C1=O`, the values for the composite z-score (in test [1]; in the test with XIP peptide (Xip251-270)) were 0.641 (inactive) and 0.169, respectively. The z-score in test [2] was -1.49; in test [3] it was -3 (inactive).
